Measurements published in PubChem BioAssay (Tox21).
Values joined by “and” are separate entries in the source; they are usually repeats but may differ in a detail not shown here. Equal values may be shown once. Inconclusive results are not listed. Entries that show only a call come without a potency. The source holds several records for some structures; these can differ, active in one and inactive in another. Active and inactive are the calls of the source. Unless noted, calls come from the whole dose curve; as a rule, active = well fitted curve in the direction sought with a large enough effect in the repeat runs; inconclusive = weak or mixed curves; inactive = no such curve, though single readings can be large; an effect the other way counts as inactive or inconclusive.

Assays:
[1] = qHTS assay to identify aromatase inhibitors - cell viability counter screen (AID 743084);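 note: cells stimulated with testosterone during compound exposure; nearly all actives have a fitted effect of over 55% in size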; note: potency is the fitted concentration of half-maximal effect
[2] = target: Aryl hydrocarbon receptor (Homo sapiens) (UniProt P35869); assay: qHTS assay to identify small molecule that activate the aryl hydrocarbon receptor (AhR) signaling pathway (AID 743085); note: nearly all actives have a fitted effect of over 15% in size; note: potency is the fitted concentration of half-maximal effect;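 for activation: HG2L7.5c1 human HepG2 liver cells with stably integrated DRE-driven firefly reporter; series mostly up to about 70 µM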
Method in brief: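 HepG2 cells (HG2L7.5c1) stably carrying a firefly luciferase reporter driven by 20 dioxin responsive elements were exposed to compound for 24 h at 37C after a 5 h settling period; luminescence rise (ONE-Glo) indicated activation.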

[3] = target: Peroxisome proliferator-activated receptor gamma (Homo sapiens) (UniProt P37231); assay: qHTS assay to identify small molecule agonists of the peroxisome proliferator-activated receptor gamma (PPARg) signaling pathway (AID 743094; active = well fitted activation curve with a large enough effect in the signal ratio in the repeat runs, not every such curve was filed as active; the % refers to the signal ratio; note: potency is the fitted concentration of half-maximal effect)
Method in brief: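 Agonist activity was taken from a beta-lactamase reporter (FRET substrate, 1 h at room temperature) in HEK293H cells carrying a PPARg UAS-bla construct. Compounds in DMSO were incubated 17 h at 37C after a 5 h cell pre-incubation.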

[4] = qHTS assay for small molecule agonists of the antioxidant response element (ARE) signaling pathway - cell viability counter screen (AID 743203; calls by dose curve; note: nearly all actives have a fitted effect of over 55% in size)
Method in brief: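 Viability counter screen: CellTiter-Glo luminescence, read after 30 min at room temperature, in ARE-bla HepG2 wells. Compound exposure lasted 16 h at 37C/5% CO2, following a 5 h pre-incubation of the cells after plating.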

[5] = qHTS assay for small molecule activators of the heat shock response signaling pathway - cell viability counter screen (AID 743209); note: nearly all actives have a fitted effect of over 50% in size
Method in brief: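 Cytotoxicity counter screen run in the same wells as the heat-shock bla reporter assay: HeLa HSE-bla cells, 5 h compound exposure at 37 C, viability read by CellTiter-Glo luminescence.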

[6] = qHTS assay for small molecule activators of the heat shock response signaling pathway (AID 743210; active = well fitted activation curve with a large enough effect in the signal ratio in the repeat runs, with a control signal flat, not every such curve was filed as active; the % refers to the signal ratio;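 note: HeLa cells with beta-lactamase reporter driven by heat shock elements; series mostly up to about 63 µM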)
Method in brief: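 Activation of heat shock element-controlled beta-lactamase expression is measured in HeLa cells by LiveBLAzer FRET fluorescence, with compound exposure lasting 5 h at 37 C and substrate loading 2.5 h at room temperature.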

[7] = qHTS assay to identify small molecule agonists of the peroxisome proliferator-activated receptor delta (PPARd) signaling pathway - cell viability counter screen (AID 743211); note: nearly all actives have a fitted effect of over 55% in size; note: potency is the fitted concentration of half-maximal effect
Method in brief: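 PPARd-bla HEK293H cells (UAS-beta-lactamase reporter) were treated with compounds for 17 h at 37 C. Viability was then read in the same wells by CellTiter-Glo luminescence after 30 min at room temperature.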

[8] = target: Peroxisome proliferator-activated receptor delta (Homo sapiens) (UniProt Q03181); assay: qHTS assay to identify small molecule agonists of the peroxisome proliferator-activated receptor delta (PPARd) signaling pathway (AID 743212; calls by dose curve)
Method in brief: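 Cells expressing a UAS-driven beta-lactamase reporter (PPARd-bla HEK293H) were given test compounds after a 5 h settle and kept at 37 C. Reporter activity was then measured as FRET fluorescence using LiveBLAzer B/G substrate.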

[9] = qHTS assay to identify small molecule antagonists of the peroxisome proliferator-activated receptor delta (PPARd) signaling pathway - cell viability counter screen (AID 743213); note: nearly all actives have a fitted effect of over 50% in size; note: potency is the fitted concentration of half-maximal effect
Method in brief: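 PPARd-bla HEK293H cells were treated with compounds plus agonist L165041 (300 nM final) for 17 h at 37 C. Viability was then read in the same wells by CellTiter-Glo luminescence after 30 min at room temperature.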

[10] = qHTS assay to identify small molecule agonists of the farnesoid-X-receptor (FXR) signaling pathway - cell viability counter screen (AID 743218); note: nearly all actives have a fitted effect of over 45% in size
Method in brief: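 Viability counter screen in the same wells: CellTiter-Glo luminescence, 30 min room-temperature incubation, measured after the beta-lactamase read. Cells were GeneBLAzer FXR-UAS-bla HEK 293T, compound-treated 16 h at 37C.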

[11] = qHTS assay to identify small molecule antagonists of the farnesoid-X-receptor (FXR) signaling pathway - cell viability counter screen (AID 743221; active = well fitted cell-killing curve with a large enough effect in the repeat runs, not every such curve was filed as active; note: nearly all actives have a fitted effect of over 50% in size)
Method in brief: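 FXR-UAS-bla HEK 293T cells were treated with test compounds plus chenodeoxycholic acid (50 uM final) for 16 h at 37 C. Cell viability in the same wells was then read as CellTiter-Glo luminescence after 30 min at room temperature.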

[12] = target: Vitamin D3 receptor (Homo sapiens) (UniProt P11473); assay: qHTS assay to identify small molecule agonists of the vitamin D receptor (VDR) signaling pathway (AID 743222; calls by dose curve)
Method in brief: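 Agonist mode, beta-lactamase reporter: fluorescence from LiveBLAzer B/G FRET substrate (2 h, room temperature) read after 16 h compound treatment at 37 C of VDR-bla cells, which were pre-incubated 4 h after seeding.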

[13] = qHTS assay to identify small molecule that activate the aryl hydrocarbon receptor (AhR) signaling pathway - cell viability counter screen (AID 743086);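 note: HepG2 liver cells carrying the AhR DRE luciferase reporter; series mostly up to about 70 µM; nearly all actives have a fitted effect of over 45% in size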
Method in brief: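 HepG2-AhR-luc (HG2L7.5c1) cells, 4000/well, were preincubated 5 h at 37C, exposed to compound in qHTS format for 24 hr at 37C, then given CellTiter-Fluor for 30 min; viability was read as fluorescence in the reporter wells.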

[14] = target: Bile acid receptor (Homo sapiens) (UniProt Q96RI1); assay: qHTS assay to identify small molecule antagonists of the farnesoid-X-receptor (FXR) signaling pathway (AID 743217; active = well fitted inhibition curve with a large enough effect in the signal ratio in the repeat runs, not every such curve was filed as active; the % refers to the signal ratio; note: potency is the fitted concentration of half-maximal effect)
Method in brief: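 Antagonist mode: chenodeoxycholic acid at 50 uM final stimulates a UAS-driven beta-lactamase reporter in HEK 293T FXR-bla cells during 16 h, 37C compound exposure. Read-out is FRET substrate fluorescence after 2 h at room temperature.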

[15] = target: Bile acid receptor (Homo sapiens) (UniProt Q96RI1); assay: qHTS assay to identify small molecule agonists of the farnesoid-X-receptor (FXR) signaling pathway (AID 743220; active = well fitted activation curve with a large enough effect in the signal ratio in the repeat runs, not every such curve was filed as active; the % refers to the signal ratio)
Method in brief: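 FXR-UAS-bla HEK 293T cells carrying a UAS-driven beta-lactamase reporter were plated for 5 h at 37C/5% CO2, then exposed to DMSO-dissolved Tox21 10K compounds for 16 h at 37C. A LiveBLAzer B/G FRET substrate was loaded for 2 h at room temperature before fluorescence reading.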

[16] = target: Vitamin D3 receptor (Homo sapiens) (UniProt P11473); assay: qHTS assay to identify small molecule antagonists of the vitamin D receptor (VDR) signaling pathway (AID 743223; active = well fitted inhibition curve with a large enough effect in the signal ratio in the repeat runs, not every such curve was filed as active; the % refers to the signal ratio)
Method in brief: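 VDR-bla cells were plated, incubated 4 h at 37C, then given compound and 1alpha,25-dihydroxyvitamin D3 (3 nM final). After 16 h at 37C, LiveBLAzer B/G FRET substrate was added for 2 h at room temperature and fluorescence read.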

[17] = target: Peroxisome proliferator-activated receptor gamma (Homo sapiens) (UniProt P37231); assay: qHTS assay to identify small molecule antagonists of the peroxisome proliferator-activated receptor gamma (PPARg) signaling pathway (AID 743191; calls by dose curve; note: nearly all actives have a fitted effect of over 30% in size; note: potency is the fitted concentration of half-maximal effect)
Method in brief: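 GeneBLAzer PPARg UAS-bla HEK293H cells carrying a UAS-driven beta-lactamase reporter were plated at 3000 cells/well, preincubated 5 h at 37C, then given compound for 17 h at 37C; LiveBLAzer B/G FRET substrate was read after 1 h at room temperature.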

[18] = qHTS assay to identify small molecule antagonists of the peroxisome proliferator-activated receptor gamma (PPARg) signaling pathway - cell viability counter screen (AID 743194); note: nearly all actives have a fitted effect of over 55% in size
Method in brief: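 PPARg-UAS-bla HEK293H cells were plated, rested 5 h at 37 C, then treated with compounds plus rosiglitazone (50 nM final) for 17 h at 37 C; viability was then read by CellTiter-Glo luminescence after 30 min at room temperature.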

[19] = qHTS assay for small molecule agonists of the antioxidant response element (ARE) signaling pathway (AID 743202; active = well fitted activation curve with a large enough effect in the signal ratio in the repeat runs, not every such curve was filed as active; the % refers to the signal ratio)
Method in brief: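 Steps: seed ARE-bla HepG2 cells (2,000/well); incubate 5 h at 37 C; add compounds by pin tool; incubate 16 h at 37 C; add FRET substrate; read fluorescence after 2 h at RT.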

[20] = target: Peroxisome proliferator-activated receptor delta (Homo sapiens) (UniProt Q03181); assay: qHTS assay to identify small molecule antagonists of the peroxisome proliferator-activated receptor delta (PPARd) signaling pathway (AID 743215; active = well fitted inhibition curve with a large enough effect in the signal ratio in the repeat runs, not every such curve was filed as active; the % refers to the signal ratio;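 note: cells stimulated with agonist L165041 at 300 nM final during compound exposure; series mostly up to about 62 µM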)
Method in brief: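 Agonist L165041 (300 nM final) added with compound to PPARd-bla HEK293H UAS-bla reporter cells; 17 h incubation at 37 C. Read-out: LiveBLAzer FRET substrate, 2 h at room temperature, fluorescence intensity.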

Peroxisome proliferator-activated receptor delta (Homo sapiens), sequence (Q03181 whole entry, looked up): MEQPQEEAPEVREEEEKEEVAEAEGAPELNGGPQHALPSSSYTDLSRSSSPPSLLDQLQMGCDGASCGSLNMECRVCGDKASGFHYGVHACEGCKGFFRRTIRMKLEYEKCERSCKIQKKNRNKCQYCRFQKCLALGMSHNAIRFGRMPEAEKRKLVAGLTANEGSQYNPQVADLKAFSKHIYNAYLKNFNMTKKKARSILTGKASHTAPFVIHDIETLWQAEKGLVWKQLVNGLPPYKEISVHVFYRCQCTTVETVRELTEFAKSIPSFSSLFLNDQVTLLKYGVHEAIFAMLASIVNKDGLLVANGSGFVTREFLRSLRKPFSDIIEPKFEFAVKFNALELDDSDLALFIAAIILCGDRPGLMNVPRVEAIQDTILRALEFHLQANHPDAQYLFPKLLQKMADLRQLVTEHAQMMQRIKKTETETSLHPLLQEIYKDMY
Bile acid receptor (Homo sapiens), sequence (Q96RI1 whole entry, looked up): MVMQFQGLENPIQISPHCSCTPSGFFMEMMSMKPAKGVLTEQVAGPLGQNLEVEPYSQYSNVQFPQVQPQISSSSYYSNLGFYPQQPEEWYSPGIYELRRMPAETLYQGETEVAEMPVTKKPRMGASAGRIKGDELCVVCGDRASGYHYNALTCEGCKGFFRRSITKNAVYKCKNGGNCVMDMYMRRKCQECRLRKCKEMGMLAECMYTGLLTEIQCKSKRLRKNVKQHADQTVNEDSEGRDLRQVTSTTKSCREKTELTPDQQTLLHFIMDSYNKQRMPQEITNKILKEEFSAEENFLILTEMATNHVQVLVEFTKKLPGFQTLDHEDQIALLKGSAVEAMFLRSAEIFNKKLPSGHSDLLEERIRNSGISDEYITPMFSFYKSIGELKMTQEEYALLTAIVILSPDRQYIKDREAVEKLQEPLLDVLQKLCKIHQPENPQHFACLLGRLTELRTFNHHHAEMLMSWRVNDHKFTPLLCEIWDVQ
Vitamin D3 receptor (Homo sapiens), sequence (P11473 whole entry, looked up): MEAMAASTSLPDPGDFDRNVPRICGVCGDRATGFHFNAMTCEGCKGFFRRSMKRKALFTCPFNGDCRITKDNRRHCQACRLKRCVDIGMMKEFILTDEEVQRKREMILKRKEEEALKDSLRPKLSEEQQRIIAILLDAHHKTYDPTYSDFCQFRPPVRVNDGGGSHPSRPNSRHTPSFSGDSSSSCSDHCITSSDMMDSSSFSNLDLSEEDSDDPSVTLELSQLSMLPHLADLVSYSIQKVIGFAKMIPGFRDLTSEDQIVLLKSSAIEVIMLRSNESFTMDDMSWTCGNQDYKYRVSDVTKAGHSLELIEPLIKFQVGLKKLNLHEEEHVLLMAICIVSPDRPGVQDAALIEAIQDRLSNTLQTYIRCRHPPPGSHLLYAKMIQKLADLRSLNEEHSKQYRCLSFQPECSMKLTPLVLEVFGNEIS
Peroxisome proliferator-activated receptor gamma (Homo sapiens), sequence (P37231 whole entry, looked up): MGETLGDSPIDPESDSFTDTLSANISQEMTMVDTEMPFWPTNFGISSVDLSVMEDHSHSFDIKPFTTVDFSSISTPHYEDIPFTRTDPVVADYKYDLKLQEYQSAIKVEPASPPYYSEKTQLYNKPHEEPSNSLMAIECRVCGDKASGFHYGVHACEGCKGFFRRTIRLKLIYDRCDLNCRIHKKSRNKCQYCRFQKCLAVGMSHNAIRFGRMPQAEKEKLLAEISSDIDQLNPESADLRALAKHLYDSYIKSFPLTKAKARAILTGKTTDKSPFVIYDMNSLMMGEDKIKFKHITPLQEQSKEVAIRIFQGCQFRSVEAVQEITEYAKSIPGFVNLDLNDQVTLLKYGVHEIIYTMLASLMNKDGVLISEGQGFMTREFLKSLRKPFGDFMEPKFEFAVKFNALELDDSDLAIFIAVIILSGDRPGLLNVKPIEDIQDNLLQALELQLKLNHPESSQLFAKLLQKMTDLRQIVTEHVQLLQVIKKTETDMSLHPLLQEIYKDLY
Aryl hydrocarbon receptor (Homo sapiens), sequence (P35869 whole entry, looked up): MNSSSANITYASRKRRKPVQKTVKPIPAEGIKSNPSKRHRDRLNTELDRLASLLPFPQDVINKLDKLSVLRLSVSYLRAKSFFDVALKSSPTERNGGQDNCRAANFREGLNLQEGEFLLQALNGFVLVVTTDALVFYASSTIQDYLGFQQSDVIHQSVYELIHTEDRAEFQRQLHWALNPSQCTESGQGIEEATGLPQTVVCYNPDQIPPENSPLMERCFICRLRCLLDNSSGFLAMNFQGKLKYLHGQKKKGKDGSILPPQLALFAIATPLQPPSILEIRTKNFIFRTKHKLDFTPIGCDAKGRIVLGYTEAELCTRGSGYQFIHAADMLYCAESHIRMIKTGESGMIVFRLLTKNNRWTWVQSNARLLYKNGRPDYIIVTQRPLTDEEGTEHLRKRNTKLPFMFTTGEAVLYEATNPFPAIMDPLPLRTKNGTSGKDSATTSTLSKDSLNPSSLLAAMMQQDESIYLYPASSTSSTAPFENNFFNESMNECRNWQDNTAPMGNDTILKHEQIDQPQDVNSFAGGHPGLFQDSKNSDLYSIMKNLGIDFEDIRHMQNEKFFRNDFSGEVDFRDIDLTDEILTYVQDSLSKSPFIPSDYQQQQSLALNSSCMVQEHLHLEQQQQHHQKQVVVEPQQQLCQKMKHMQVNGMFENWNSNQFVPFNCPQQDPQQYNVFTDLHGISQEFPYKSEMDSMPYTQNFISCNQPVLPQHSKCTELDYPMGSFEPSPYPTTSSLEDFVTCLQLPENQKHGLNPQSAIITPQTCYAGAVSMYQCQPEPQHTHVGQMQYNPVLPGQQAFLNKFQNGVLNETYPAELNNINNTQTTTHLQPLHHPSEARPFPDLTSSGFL

Structure (SMILES) | Potency [1] | Potency [2] | Potency [3] | Potency [4] | Potency [5] | Potency [6] | Potency [7] | outcome [8] | Potency [9] | Potency [10] | Potency [11] | outcome [12] | Potency [13] | Potency [14] | outcome [15] | outcome [16] | Potency [17] | Potency [18] | Potency [19] | Potency [20]
C[C@]12CC[C@H]3[C@@H](CCC4=CC(=O)CC[C@@]43C)[C@@H]1CC[C@@H]2C(=O)CO | inactive | inactive | inactive | inactive | inactive | inactive | inactive | inactive | inactive | inactive | inactive | inactive |  |  |  |  |  |  |  | 
CC(C)OC(=O)C(C)(C)Oc1ccc(C(=O)c2ccc(Cl)cc2)cc1 |  | inactive |  | inactive | inactive |  | 54.9 µM (active) | inactive | 49 µM (active) and inactive | inactive | inactive | inactive | inactive | inactive | inactive | inactive |  |  |  | 
COc1ccccc1/C=C/C=O | inactive |  | inactive | inactive | inactive |  | inactive | inactive | inactive | inactive | inactive | inactive | inactive | inactive | inactive | inactive | inactive |  |  | 
Cc1c(C(N)=O)cc([N+](=O)[O-])cc1[N+](=O)[O-] | inactive | inactive |  | inactive | inactive |  | inactive | inactive | inactive | inactive | inactive | inactive |  |  |  | inactive |  | inactive | inactive | 
O=C=Nc1ccc(Cc2ccc(N=C=O)cc2)cc1 |  |  |  | inactive | inactive | inactive | inactive | inactive | inactive | inactive | inactive | inactive | inactive | inactive | inactive | inactive |  |  |  | 
CN(C)C(=N)N=C(N)N | inactive |  |  | inactive | inactive |  | inactive |  | inactive | inactive | inactive |  |  |  |  |  |  | inactive |  | 
C/C=C/C(=O)O |  |  |  | inactive | inactive | inactive | inactive |  | inactive | inactive | inactive | inactive | inactive |  |  | inactive |  | inactive |  | 
CCCc1c(OCCCCc2nn[nH]n2)ccc(C(C)=O)c1O | inactive |  | 2.19 µM (active) | inactive | inactive | inactive | inactive |  | inactive | inactive | inactive | inactive |  | inactive | inactive |  | 8.71 µM (active) |  |  | inactive
O=C(/C=C/C=C/c1ccc2c(c1)OCO2)N1CCCCC1 | inactive | 612 nM (active) and 2.17 µM (active) |  | inactive | inactive |  | inactive | inactive | inactive | inactive | inactive | inactive |  | inactive and 54.9 µM (active) | inactive | inactive | 43.7 µM (active) |  |  | 
COc1cc([C@@H]2c3cc4c(cc3[C@H](O)[C@H]3COC(=O)[C@H]23)OCO4)cc(OC)c1OC | inactive |  |  | inactive | inactive | inactive | inactive |  |  | inactive | inactive | inactive | inactive |  |  |  | inactive | inactive |  | 
O=C1OC2(c3cc(Br)c(O)c(Br)c3Oc3c2cc(Br)c(O)c3Br)c2c(Cl)c(Cl)c(Cl)c(Cl)c21 | 4.86 µM (active) and 8.31 µM (active) | inactive |  | inactive | inactive |  | inactive |  | inactive | inactive | inactive |  |  |  |  |  |  |  | inactive | inactive
CN(C)CCN(Cc1cccs1)c1ccccn1 |  |  | inactive | inactive | inactive |  | inactive | inactive | inactive | inactive | inactive | inactive | inactive |  |  | inactive | inactive | inactive |  | inactive
